CRFR2-BP ag: agonists of CRF-BP/CRF-R2 complex, primary screen, cell-based, HEK293, calcium dye fluorescence, uHTS; hit rate 0.46% among 350,000; CRF-binding protein / CRF receptor 2 complex (human); AID 588473, 2011; activation, % at 13.2 µM; calcium dye fluorescence (FLIPR); percent of saturating CRF peptide response;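 active = activation of at least 50%, plus an integration ratio under a set limit after plate pattern correction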
IDE cell inh: human IDE inhibitors in live cells, primary screen, fluorescence polarization, HEK cells, FAbetaB substrate; Insulin-degrading enzyme (Homo sapiens), P14735; FAbetaB cleavage; inhibition, % at 5.59 µM; hit rate 0.41% among 320,000; AID 434962, 2010;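 active = percent inhibition above the average of all tested compounds plus 3 SD, set per screening campaign, cut at about 16% in these data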;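 also: IDE supplied by intact live HEK cells; FP after avidin binding of uncleaved biotin substrate so inhibition keeps polarization high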
HNF4A DNA FP: change in binding of human HNF4A to DNA, primary screen, biochemical, fluorescence polarization, FITC-DNA; activity change, % at 10 µM; 1 h; AID 1224865, 2016; hit rate 0.3% among 360,000; in the data active = activity change above about 30%, passing the limit was not always enough
Target sequence (P41235 whole entry, looked up): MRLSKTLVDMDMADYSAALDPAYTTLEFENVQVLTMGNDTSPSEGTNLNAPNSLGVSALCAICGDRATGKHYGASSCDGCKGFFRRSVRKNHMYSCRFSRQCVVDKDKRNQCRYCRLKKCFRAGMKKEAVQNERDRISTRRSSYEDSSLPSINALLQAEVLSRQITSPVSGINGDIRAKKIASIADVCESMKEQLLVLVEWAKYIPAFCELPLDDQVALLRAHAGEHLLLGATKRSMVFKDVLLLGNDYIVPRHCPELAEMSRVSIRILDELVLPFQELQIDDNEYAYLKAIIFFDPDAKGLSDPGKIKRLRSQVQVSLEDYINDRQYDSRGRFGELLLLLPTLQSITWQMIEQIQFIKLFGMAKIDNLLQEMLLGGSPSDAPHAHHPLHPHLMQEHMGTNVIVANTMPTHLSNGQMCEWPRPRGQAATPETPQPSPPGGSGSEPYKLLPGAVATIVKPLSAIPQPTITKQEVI
TPT1 inh: Candida albicans TPT1 enzyme inhibitors, primary screen, biochemical, fluorescence polarization; inhibition, % at 5 µM; recombinant caTPT1, FP RNA substrate dephosphorylation; hit rate 0.81% among 300,000; AID 1962, 2009;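 active = inhibition above the mean of all tested compounds plus 3 SD, set per screening campaign, cut at about 24% in these data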
IDE cell activ: human IDE activators in live cells, primary screen, fluorescence polarization, HEK cells, FAbeta-B substrate | FAbeta-B cleavage; 0% vehicle, 100% cell-free pure enzyme wells | activation, % at 5.96 µM | hit rate 0.073% among 340,000 | Insulin-degrading enzyme (Homo sapiens), P14735;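 active = activation above the mean of all tested compounds plus 3 SD, set per screening campaign, cut at about 17% in these data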
caTPT1 confirm: Candida albicans TPT1 inhibitors, confirmation, biochemical, fluorescence polarization, triplicate; shares compounds with TPT1 inh; recombinant caTPT1, RNase T1 coupled; inhibition, % at 5 µM; hit rate 74% among 2,400; AID 2149, 2009;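 active = inhibition above the primary screen limit, the mean inhibition of all tested compounds plus 3 SD, cut at about 25% in these data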
RNase T1 inh: RNase T1 inhibitors, counter-screen for TPT1 inhibitor project, biochemical, fluorescence polarization; hit rate 83% among 2,400; shares compounds with TPT1 inh; inhibition, % at 5 µM; RNase T1 cleavage, 1536-well;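 active = inhibition above the solvent-only control well mean plus 3 SD, limit set per screening run, cut at about 23% in these data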;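 also: inhibitors block cleavage so intact labeled substrate keeps polarization high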
Target sequence (P00651 whole entry, looked up): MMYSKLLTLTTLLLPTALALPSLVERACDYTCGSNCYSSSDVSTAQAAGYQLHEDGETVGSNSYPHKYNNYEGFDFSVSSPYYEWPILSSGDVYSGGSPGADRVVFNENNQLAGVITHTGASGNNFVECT
Large screens that a line does not name were inactive (follow-up assays come after a bar, where shown). Shown are actives, neighbours in structure and some others; about 1.4% of the full set was active somewhere.

COc1cc(/C=C2/S/C(=N/S(=O)(=O)c3ccccc3)NC2=O)c([N+](=O)[O-])cc1OC	none
COc1ccccc1CNc1nc(NCc2ccc3occc3c2)c2sccc2n1	none (no result: CRFR2-BP ag, IDE cell inh, TPT1 inh, IDE cell activ)
N#CC1(C#N)C2=C(CCCC2)NC(c2ccccc2)C1(C#N)C#N (configuration not stated)	TPT1 inh 30.3 (no result: CRFR2-BP ag, HNF4A DNA FP, IDE cell activ) | caTPT1 confirm 25.2 | RNase T1 inh 34.5
O=S(=O)(c1ccc(-c2ccon2)s1)N1CCN(c2ccncc2)CC1	TPT1 inh 44.2 (no result: HNF4A DNA FP, IDE cell activ) | caTPT1 confirm inactive | RNase T1 inh 26.0
O=C(c1ccco1)N1CCCN(Cc2nc(Cc3ccccc3)no2)CC1	none
COc1ccc(Br)cc1CN(C)C(=O)CNC(=O)c1ccc2ccccc2c1	none
O/C(=C\c1ccc2ccccc2n1)c1ccc(O)cc1O	HNF4A DNA FP 64.9, TPT1 inh 98.0 | caTPT1 confirm 109.9 | RNase T1 inh 107.9
O=C(CCN1C(=O)/C(=C/c2cccs2)SC1=S)Nc1ccc(C(=O)O)cc1	TPT1 inh 30.7 | caTPT1 confirm 28.6 | RNase T1 inh 38.5
CC(=O)c1sc2nc(-c3ccco3)ccc2c1N	none (no result: IDE cell activ)
CC(/C=N/n1c(-c2n[nH]c3c2CCC3)n[nH]c1=S)=C\c1ccco1	TPT1 inh 33 | caTPT1 confirm inactive | RNase T1 inh inactive
O=C(/C=C/c1ccccc1)Nc1ccc(N2CCCCC2)cc1	none
CCN(CC)CCCNc1nc(CN2CCOCC2)nc2sc3c(c12)CCC3	TPT1 inh 35 | caTPT1 confirm inactive | RNase T1 inh inactive
O=C1C2C3C=CC(O3)C2C(=O)N1N=Cc1ccc2c(c1)OCO2 (configuration not stated)	none (no result: IDE cell inh, TPT1 inh)
N/C(=N\OC(=O)CCCc1ccccc1)c1ccccc1Cl	none
O=C(N/N=C\c1c(O)ccc2ccccc12)c1cncc(Br)c1	CRFR2-BP ag 166.9, TPT1 inh 136.1, IDE cell activ 47.4 | caTPT1 confirm 151.5 | RNase T1 inh 137.8
CC(=O)C1=C(O)C(=O)N(c2cc(C(C)(C)C)on2)C1c1ccc(Br)cc1 (configuration not stated)	none
O=C(COC(=O)CCS(=O)(=O)c1ccccc1)NNC(=O)c1ccc([N+](=O)[O-])cc1	none (no result: IDE cell inh, TPT1 inh, IDE cell activ)
Cc1nc(-c2ccc(F)cc2)c(CC(=O)Nc2ccc(C)c(S(=O)(=O)N3CCOCC3)c2)s1	none
COC(=O)c1cc(NC(=O)c2cccc(Cl)c2)c(=O)oc1/C=C/Nc1cc(C)cc(C)c1	TPT1 inh 194 (no result: CRFR2-BP ag, HNF4A DNA FP, IDE cell activ) | caTPT1 confirm 166 | RNase T1 inh 155
Cc1cccc(NC(=O)CCc2nc3sc4c(c3c(=O)[nH]2)CCCC4)n1	none
O=[N+]([O-])c1ccc(-c2ccc(/C=N/O)o2)cc1	none (no result: IDE cell activ)
O=C(Nc1nccs1)c1csc([C@H]2C[C@H](O)[C@@H](CO)O2)n1	none (no result: CRFR2-BP ag, IDE cell inh, TPT1 inh, IDE cell activ)
O=C(c1ccc(CS(=O)Cc2ccccc2Cl)o1)N1CCN(C2CCCCC2)CC1 (configuration not stated)	TPT1 inh 117 | caTPT1 confirm inactive | RNase T1 inh inactive
CNC(=O)c1c(NC(=O)c2ccc(S(=O)(=O)N3CC(C)OC(C)C3)cc2)sc2c1CCN(C(C)C)C2 (configuration not stated)	none
CCN1C(=O)CC(NC2CCN(C(=O)c3ccc(F)cc3)CC2)C1=O (configuration not stated)	none
O=[N+]([O-])c1cccc(-c2ccc(/C=N/Nc3nc(N4CCCCC4)nc(N4CCCCC4)n3)o2)c1	none
Cc1cccc(NC(=O)CNC(=O)CCc2nc3sc4c(c3c(=O)[nH]2)CCCC4)c1C	TPT1 inh 32.3 | caTPT1 confirm 43.0 | RNase T1 inh 53.4
O=C(O)Cc1sc(Nc2ccccc2)nc1-c1ccc(Cl)cc1	none
O=C1Nc2ccccc2-n2nnnc2C1N1CCN(C(=O)c2ccco2)CC1 (configuration not stated)	none (no result: CRFR2-BP ag, IDE cell inh, TPT1 inh, IDE cell activ)
CCC1C/C(=C\c2cc(OC)c(OC)cc2OC)C(=O)/C(=C/c2cc(OC)c(OC)cc2OC)C1 (configuration not stated)	HNF4A DNA FP 71.0, TPT1 inh 64.0 | caTPT1 confirm 88.4 | RNase T1 inh 97.4
CN(C)S(=O)(=O)c1cccc(NC(=S)N/N=C/c2cccc(O)c2)c1	none
O=C(O)CCCCCN1C(=O)/C(=C\c2ccc(-c3ccc(Cl)cc3)o2)SC1=S	CRFR2-BP ag 114, TPT1 inh 27 | caTPT1 confirm 65 | RNase T1 inh 81
C=CCNc1nc(-c2sc(NC(=O)C(C)(C)C)nc2C)c(-n2cc(-c3ccccc3)nn2)s1	none (no result: CRFR2-BP ag, IDE cell inh, TPT1 inh, IDE cell activ)
Cc1ccc(C(=O)NC(C)c2nc3ccccc3n2CC(=O)Nc2c(C)cc(C)cc2C)cc1 (configuration not stated)	none (no result: CRFR2-BP ag, HNF4A DNA FP, IDE cell activ)
C/C(=N\Nc1ccc([N+](=O)[O-])cc1)c1ccc2c(c1)OCO2	TPT1 inh 57.0 | caTPT1 confirm 52.8 | RNase T1 inh 65.2
N#C/C(=C/c1ccc(N2CCCCCC2)o1)c1ccc(F)cc1	TPT1 inh 157.9 | caTPT1 confirm 182.0 | RNase T1 inh 167.6
Cc1ccc(S(=O)(=O)NNc2nnc(C)c(=O)[nH]2)cc1	TPT1 inh 51.2 | caTPT1 confirm inactive | RNase T1 inh inactive
C=CCOc1ccccc1CN1CCN(CCc2ccccc2)C(CCO)C1 (configuration not stated)	none
Cc1c(C(=O)O)sc(S(=O)(=O)N2CCN(C(=O)CCc3ccccc3)CC2)c1C(=O)O	none (no result: IDE cell inh, TPT1 inh)
CCC(Cc1c(I)cc(I)c(N)c1I)C(=O)O (configuration not stated)	none
CNC(=O)/C(C#N)=C/c1c(N2CCCCCC2)nc2ccccn2c1=O	TPT1 inh 36.0 | caTPT1 confirm 51.4 | RNase T1 inh 60.2
COc1cc(/C=C2/C(=O)NN(c3ccc(Cl)cc3)C2=O)cc(OC)c1O	TPT1 inh 96.9 | caTPT1 confirm 151.3 | RNase T1 inh 153.7
O=C(O)Cc1sc(Nc2ccc(F)cc2)nc1-c1cccs1	TPT1 inh 68.2 | caTPT1 confirm 48.6 | RNase T1 inh 63.3
C/C(=N\Nc1nc(-c2cc(C)ccc2C)cs1)c1cc2c(ccc3ccccc32)oc1=O	TPT1 inh 28 | caTPT1 confirm 33 | RNase T1 inh 45
COc1ccc(/C=N/Nc2ccc([N+](=O)[O-])cc2)cc1O	HNF4A DNA FP 43.5, TPT1 inh 82.1 | caTPT1 confirm 97.7 | RNase T1 inh 106.3
CN(C)S(=O)(=O)c1ccc(Cl)c(C(=O)OCC(=O)NC(=O)c2cccn2C)c1	TPT1 inh 125.0 | caTPT1 confirm inactive | RNase T1 inh inactive
CC(=O)N(\C=C/C=C/C=C1\Sc2ccccc2C1=O)c1ccccc1	HNF4A DNA FP 49, TPT1 inh 58 | caTPT1 confirm 84 | RNase T1 inh 94
Cn1cc(C(=O)N/N=C/c2c(O)ccc3ccccc23)ccc1=O	TPT1 inh 56.6 | caTPT1 confirm 69.9 | RNase T1 inh 54.0

Assay outcomes: PubChem BioAssay, several laboratories
